High-throughput results as filed in PubChem.
GLP1R cytotox: cytotoxic in the GLP-1 receptor inverse agonist counter-screen; HEK293 cAMP-luciferase reporter cells, luminescence, 24 h; AID 624418; Potency, µM (doses to about 38.3 µM), actives largely listed as inhibitors; hit rate 0.13% among 410,000;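 also: loss of luciferase light is scored as toxicity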
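Step one: seed cells (200 cells/uL, DMEM with 10% Nu serum, 1% pen-strep). Step two: 12-hour incubation at 37 deg C. Step three: pin 23 nL compound, incubate 24 hr. Step four: add luciferase reagent, read luminescence 12 min later.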
GLP-1R inv ag: acts as inverse agonist at human GLP-1 receptor; hit rate 1.6% among 410,000; P43220; HEK293 GLP-1R CRE-luciferase, luminescence, 24 h; GLP-1R form is constitutively active; Potency, µM (top dose mostly 38.3 µM), most hits filed as inhibitors; also: nearly all actives have a fitted effect of over 55% in size
Target sequence (P43220 whole entry, looked up): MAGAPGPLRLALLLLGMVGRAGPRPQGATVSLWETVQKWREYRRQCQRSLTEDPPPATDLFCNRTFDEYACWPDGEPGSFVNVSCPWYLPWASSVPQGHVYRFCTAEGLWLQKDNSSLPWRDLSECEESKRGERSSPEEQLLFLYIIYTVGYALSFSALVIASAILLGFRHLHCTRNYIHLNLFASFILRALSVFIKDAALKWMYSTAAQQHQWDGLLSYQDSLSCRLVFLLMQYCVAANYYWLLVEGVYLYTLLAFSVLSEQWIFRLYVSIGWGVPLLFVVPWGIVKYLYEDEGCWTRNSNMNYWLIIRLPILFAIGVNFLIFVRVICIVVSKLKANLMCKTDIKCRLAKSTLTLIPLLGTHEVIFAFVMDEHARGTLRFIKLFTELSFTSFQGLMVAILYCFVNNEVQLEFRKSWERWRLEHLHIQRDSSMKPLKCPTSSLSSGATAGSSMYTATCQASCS
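Readout was luciferase luminescence, measured 12 min after detection reagent at room temperature. Beforehand, GLP-1R reporter HEK293 cells had sat 12 h, then received compounds for 24 hr at 37 deg C.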
GLP1R ag: activates the human GLP-1 receptor. Potency, µM (highest dose often 45.6 µM), usual class: activators. HEK293 GLP-1R CRE-luciferase, luminescence, 4-6 h; cells express a hypersensitive GLP-1R form. AID 624172. P43220. hit rate 0.007% among 380,000
PTHR1 ag: PTHR1 (human) receptor agonism | HEK293 GP2 PTHR1 cells, GloSensor cAMP luminescence, 1 h | Potency, µM (highest dose often 115 µM), usual class: activators | hit rate 0.075% among 410,000; also: nearly all actives have a fitted effect of over 55% in size
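HEK-293-derived GP2 cells expressing PTHR1 and a GloSensor cAMP reporter, 3,000/well, plated overnight, given luciferin plus IBMX (each 0.5 mM as added) for 1 h at 37 °C, then compound for 1 h at 37 °C. Luminescence was read after 15 min at room temperature.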
Each line names hits and unclear results; the compound was inactive in the other large screens. The list is not random: actives were taken first. Their share in the collection is about 1.7%. Calls follow the shape of the dose curve; as a rule, active = well fitted curve in the direction sought with a large enough effect; inconclusive = small, poorly fitted or top-dose-only effect, or another doubt; inactive = no such curve, though single readings can be large; an effect the other way counts as inactive or inconclusive.

O=C(/C=C/c1cc(Br)ccc1F)OCC(=O)N1CCCC1	none
CC1(c2ccc(OC(F)F)cc2)NC(=O)N(CC(=O)Nc2ccc(OC(F)F)cc2)C1=O (configuration not stated)	GLP-1R inv ag 10µM
CC1CCCC(C)N1C(=O)CSc1nnc(-c2c[nH]c3ccccc23)o1 (configuration not stated)	none
Cc1onc(-c2ccccc2Cl)c1C(=O)NCc1ccccc1F	none
CCCCNC(=S)NNC(=O)CCn1cc(C)cn1	GLP1R cytotox inconclusive, GLP-1R inv ag 7.94µM
COc1cc(C2C(C#N)=C(N)N(N(C)C)C3=C2C(=O)CC(C)(C)C3)cc(OC)c1OC (configuration not stated)	none
C=CCc1cc(Cl)ccc1OCCOCCN(C)C	GLP-1R inv ag 7.08µM
CCOC(=O)C1CCN(C(=O)COC(=O)CN(C)S(=O)(=O)c2ccc(NC(C)=O)cc2)CC1	none
C=C1CCN(c2ccc(C(=O)NCCC)cc2[N+](=O)[O-])CC1	none
CCOC(=O)C1=C(N)Oc2cc(O)ccc2C1c1ccc([N+](=O)[O-])cc1 (configuration not stated)	GLP-1R inv ag 10µM
Cc1ccc(CNC(=O)CCCC(=O)c2ccccc2)cc1	none
COc1ccc(-c2cccc(NC(=O)c3ccco3)c2)nn1	none
CC[n+]1c(/C=C/c2c[nH]c3ccccc23)ccc2cc(C)ccc21	GLP1R cytotox inconclusive, GLP-1R inv ag 10µM
CC1CCCN(C(=O)c2ccc(CSc3nc4ccncc4n3Cc3ccccc3)cc2)C1 (configuration not stated)	GLP-1R inv ag inconclusive (no result: GLP1R ag)
Cc1ccc(S(=O)(=O)N2CCCCC2)cc1NC(=O)CCOc1ccccc1	GLP-1R inv ag inconclusive
O=C(Nc1cccc(S(=O)(=O)N2CCCCCC2)c1)C1CCN(C(=O)c2ccc(Cl)cc2)CC1	GLP-1R inv ag 8.9µM
COc1ccc(NC(=O)N2CCN(c3cccc(C(F)(F)F)c3)CC2)cc1	PTHR1 ag inconclusive
CC(Sc1nnc(CN2CCCC2)n1Cc1ccccc1)C(=O)Nc1ccc(F)cc1 (configuration not stated)	GLP-1R inv ag inconclusive
Cc1ccc(C)c(SCC(=O)OC/C(O)=C(\C#N)c2nc3ccccc3[nH]2)c1	GLP1R cytotox inconclusive, GLP-1R inv ag inconclusive
S=C(NC1CCCCC1)N(CCc1nc2ccccc2[nH]1)C1CCCC1	GLP1R cytotox inconclusive, GLP-1R inv ag 10µM
Cc1ccccc1N(C(=O)Cn1nnc(-c2cccs2)n1)C(C(=O)NCCC(C)C)c1ccco1 (configuration not stated)	GLP-1R inv ag 5.6µM, PTHR1 ag inconclusive
COCCCNc1ccn2nc(-c3cccc(OCc4ccccc4)c3)cc2n1	GLP-1R inv ag inconclusive
O=C(CNC(=O)c1cccc(-n2cccc2)c1)Nc1ccccc1Br	none
CC(C)(C)c1ccc(Oc2ccc(NC(=O)c3ccco3)cn2)cc1	GLP-1R inv ag 2.5µM
CCc1ccc(NC(=O)c2ccc(F)c(S(=O)(=O)NCCc3ccc(OC)c(OC)c3)c2)cc1	GLP-1R inv ag 10µM (no result: GLP1R ag)
CC(C)Cc1nc(N2CCN(C(=O)c3ccco3)CC2)c(C#N)c2c1CCCC2	GLP-1R inv ag 8.9µM
CCCn1c(SCc2nc(-c3ccc(OC)cc3OC)no2)nnc1-c1ccc(Cl)cc1	GLP-1R inv ag inconclusive (no result: GLP1R ag)
C[C@@H](C(=O)O)c1ccc(C2CCCCC2)c2ccccc12	none (no result: GLP1R cytotox, GLP-1R inv ag, PTHR1 ag)
O=C(Nc1ccccc1Cl)NC1(C(=O)NCC2CCCO2)CCCCC1 (configuration not stated)	none
CCOc1ccccc1NC1(c2ccccc2)C(=O)c2ccccc2C1=O	none
COC(=O)[C@@]12C[C@@H](CC(=O)NCc3cccs3)C(=O)N(Cc3cccc4ccccc34)C1=CCC(C)(C)C2	GLP-1R inv ag 11.2µM (no result: GLP1R ag)
COCCn1c(C)cc(C(=O)CSc2cc(C)c3ccccc3n2)c1C	GLP-1R inv ag 13µM
Cc1ccccc1OCC(=O)Nc1ccc2c(c1)Cc1ccccc1-2	none
CCOc1ccc(/C=N/NC(=S)NC2CC3C=CC2C3)cc1 (configuration not stated)	GLP-1R inv ag 3.2µM
CCC(C)(C)C1CCC2(CC1)NC(=O)N(CC(=O)N(C)CCOc1ccc(Cl)cc1)C2=O (configuration not stated)	none
O=S(=O)(NC1CC1)c1ccc(S(=O)(=O)N2CCCC3(CCCCC3)C2)cc1	none
O=C(CCCSc1nnnn1-c1cccc2ccccc12)c1ccc(F)cc1	GLP-1R inv ag 10µM
O=C(OC1CCCCC1)c1ccc(NC(=O)C2CCCCC2)cc1	GLP-1R inv ag 2.5µM
CCCCN1C(=O)C(O)(CC(=O)c2ccc(C)cc2C)c2cc(Br)ccc21 (configuration not stated)	GLP-1R inv ag 10µM (no result: GLP1R ag)
Cn1c(/C=C/c2ccccc2)nc2ccccc21	GLP-1R inv ag 4.47µM
COC(=O)N/N=C/c1cn(Cc2ccccc2F)c2ccccc12	GLP-1R inv ag inconclusive
Oc1c(Br)cc(Br)cc1/C=N/NC(=S)N[C@H]1CC2C=CC1C2 (some centres not stated)	GLP-1R inv ag 3.5µM
O=C(NCc1ccccc1)C(=O)Nc1cccc(C(=O)O)c1	GLP-1R inv ag 4.47µM
CC1Cc2cc(/C=C3/SC(=S)NC3=O)ccc2O1 (configuration not stated)	GLP1R cytotox 10µM, GLP-1R inv ag inconclusive
COc1ccc(CC(=O)NC2CCS(=O)(=O)C2)cc1 (configuration not stated)	none
COCCNC(=S)N1CCN(c2nc(-c3ccccc3)cs2)CC1	none
Cc1ccc(C2c3[nH]c4ccccc4c3CCN2C(=O)Nc2ccc(C)c(C)c2)cc1 (configuration not stated)	GLP-1R inv ag 7.94µM (no result: GLP1R ag)
O=C(CCl)N(Cc1cc(=O)[nH]c2ccccc12)c1ccccc1	GLP1R cytotox inconclusive, GLP-1R inv ag 2.82µM
Cc1ccc(C2c3[nH]c4ccccc4c3CCN2C(=O)CCC2CCCC2)cc1 (configuration not stated)	GLP-1R inv ag 10µM (no result: GLP1R ag)
COC(=O)c1[nH]c2ccc(Br)cc2c1NC(=O)CN1CCCc2ccccc21	GLP-1R inv ag 10µM
